Assay outcomes: PubChem, National Center for Advancing Translational Sciences (NCATS)
TSHR ag: activates the human thyroid stimulating hormone receptor; HEK293-CNG-TSHR cells (CNG channel as cAMP sensor), membrane potential dye, cAMP; P16473; hit rate 0.48% among 73,000; Potency, µM (highest dose often 57.1 µM), inactives show top-dose activation, most hits filed as activators; AID 926; active = well fitted activation curve with a large enough effect in the main read-out, with a control signal flat, not every such curve was filed as active; inconclusive = small, poorly fitted or top-dose-only effect, or a change in a side signal; inactive = no such curve, though single readings can be large or run the other way; % of control where 0% means no effect;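 also: the control signal comes from parental cells without the receptor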
Target sequence (P16473 whole entry, looked up): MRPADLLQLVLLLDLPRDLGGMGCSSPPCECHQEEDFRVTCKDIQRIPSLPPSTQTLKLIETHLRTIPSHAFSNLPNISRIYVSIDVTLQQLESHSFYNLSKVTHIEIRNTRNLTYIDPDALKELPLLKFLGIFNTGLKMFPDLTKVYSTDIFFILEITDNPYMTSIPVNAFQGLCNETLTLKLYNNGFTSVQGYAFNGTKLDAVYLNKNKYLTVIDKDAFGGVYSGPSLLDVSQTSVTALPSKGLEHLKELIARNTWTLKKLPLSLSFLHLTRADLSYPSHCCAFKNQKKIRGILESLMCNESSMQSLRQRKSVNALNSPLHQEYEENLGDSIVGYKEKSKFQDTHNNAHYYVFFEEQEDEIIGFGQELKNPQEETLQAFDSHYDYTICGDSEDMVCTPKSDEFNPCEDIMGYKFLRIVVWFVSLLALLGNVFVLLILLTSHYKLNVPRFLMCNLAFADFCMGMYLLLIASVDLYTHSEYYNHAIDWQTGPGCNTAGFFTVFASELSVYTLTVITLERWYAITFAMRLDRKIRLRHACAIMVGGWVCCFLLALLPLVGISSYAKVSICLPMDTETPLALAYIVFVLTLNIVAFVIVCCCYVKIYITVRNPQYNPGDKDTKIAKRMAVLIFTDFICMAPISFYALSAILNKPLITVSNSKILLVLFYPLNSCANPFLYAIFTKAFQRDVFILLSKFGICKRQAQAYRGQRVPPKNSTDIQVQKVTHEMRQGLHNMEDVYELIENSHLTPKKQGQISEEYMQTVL
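HEK 293 cells stably expressing TSHR and a modified CNG channel, with CNG-only parental cells as counterscreen, were preloaded 60 min at room temperature with membrane potential dye containing 100 uM RO 20-1724. Compound exposure was 30 min, and depolarization was read as fluorescence at 590 nm.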
Ub-GFP proteasome: ubiquitin-GFP accumulation via proteasome inhibition | Ubiquitin-GFP reporter cells, proteasome inhibition, GFP fluorescence; response scale: untreated = 0%, 10 µM MG-132 = 100% | Potency, µM (doses to about 45.9 µM), without a hit: top-dose activation (GFP accumulation), most hits filed as activators | 67,000 tested, under 10 active | AID 526; active = well fitted activation curve with a large enough effect, not every such curve was filed as active; inconclusive = small, poorly fitted or top-dose-only effect, or another doubt; inactive = no such curve, though single readings can be large or run the other way
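Reporter cells (U2OS, ubiquitin-G76V-GFP fusion) are plated overnight, then treated 4 hr at 37 °C with compound titrations from 46 uM down to 2.9 nM. Activity is scaled against untreated cells and 10 uM MG-132.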
GBA activity: human lysosomal glucosylceramidase modulation. Potency, µM. purified enzyme, resorufin glucoside fluorescence (screen aimed at inhibitors), 20 min. hit rate 1.1% among 48,000; in the data active = potency below about 15 µM; inconclusive = mostly about 16 µM to 33 µM;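 also: the screen sought inhibitors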
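Normal human glucocerebrosidase (0.2 nM final) was assayed with resorufin β-D-glucopyranoside (30 uM final) in 50mM citric acid/KH2PO4, 10mM sodium taurocholate, 0.01% tween-20, pH 5.9. Compounds were titrated; fluorescence (Ex 548, Em 600) read after 20 min at RT.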
PK Bst: modulators of Bacillus stearothermophilus pyruvate kinase | Potency, µM | purified pyruvate kinase, luminescence ATP production; ribose 5-phosphate activator present at AC10 | AID 361 | hit rate 1.2% among 51,000; in the data active = potency below about 11 µM; inconclusive = mostly about 12 µM to 25 µM;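 the screen sought inhibitors and activators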;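 also: scaled between full activation by ribose 5 phosphate and full inhibition by luteolin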
USP2a inhib: blocks human ubiquitin-specific protease USP2a | AID 927 | Potency, µM (top dose mostly 38.3 µM), for the others: at the highest dose activity change, negative = inhibition, most hits filed as inhibitors | hit rate 0.1% among 60,000 | USP2a enzymatic assay, qHTS inhibition | O75604; also: nearly all actives have a fitted effect of over 60% in size
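USP2 core (20nM final) preincubated 30 min RT with compound, then Ub-PLA2 20nM and NBD C6-HPC 20uM final added; buffer 20mM Tris-HCl pH 8.0, 2mM CaCl2. Fluorescence Ex 460/Em 535 read at 0 and 2.5 h; normalized to NEM.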
HEK293 cAMP cs: counter-screen for TSHR agonists: cAMP increase in parental HEK293; hit rate 2.5% among 73,000; Potency, µM (top dose mostly 57.1 µM), inactives show at the highest dose activation, hits mostly activators; parental HEK293 CNG cAMP sensor, membrane potential fluorescence; also: % of control where 0% means no effect; nearly all actives have a fitted effect of over 55% in size
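Parental HEK 293 cells stably expressing a cAMP-gated CNG channel were loaded with membrane potential dye containing 100 uM RO 20-1724 for 60 min. Compound added for 30 min; depolarization read as fluorescence intensity at 590 nm.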
Numbers without * were called inactive; u = inconclusive; x = not tested or not shown; ! = repeats disagree; [ ] = another dose, or the depositor's remark. This is a sample that favours compounds with a hit; in the whole collection about 4.1% have one here. Unless noted, calls follow the shape of the dose curve; as a rule, active = well fitted curve in the direction sought with a large enough effect; inconclusive = small, poorly fitted or top-dose-only effect, or another doubt; inactive = no such curve, though single readings can be large; an effect the other way counts as inactive or inconclusive. Potency is read from the fitted curve at half-maximal effect.

SMILES	TSHR ag	Ub-GFP proteasome	GBA activity	PK Bst	USP2a inhib	HEK293 cAMP cs
CN1C[C@H](CO)C=C2c3cccc4[nH]cc(c34)C[C@@H]21	-17%[25.6 µM]	2%[20.5 µM]	x	x	-3%[17.1 µM]	-9%[25.6 µM]
O=c1cccc2n1C[C@@H]1C[C@H]2CN2CCCC[C@H]12	-8%	-1%	x	x	x	-10%
CC1N(P(=O)(c2ccccc2)c2ccccc2)CC(O)(c2ccccc2)CC12CC2 (stereo unspecified)	u	x	x	x	x	16µM*
CCOC(=O)c1c(C)n(Cc2ccco2)c2ccc(OC)cc12	u	8%	x	x	-22%	25µM*
CCCC/C(C)=C/[C@@H](NP(=O)(c1ccccc1)c1ccccc1)c1ccccc1	u	x	x	x	x	16µM*
Cc1ccc2c(c1)C1CN(C)CCC1N2S(=O)(=O)c1ccccc1 (stereo unspecified)	7%	3%	10*	>57	-3%	9%
N[C@H](Cn1oc(=O)[nH]c1=O)C(=O)O	8%	14%	x	x	x	10%
C[C@H]1CC[C@]2(NC1)O[C@@H]1C[C@@H]3[C@@H]4CC=C5C[C@H](O)CC[C@@]5(C)[C@H]4CC[C@@]3(C)[C@H]1[C@@H]2C	2%	4%	x	x	x	-3%
CCCC/C=C/[C@@H](NP(=O)(c1ccccc1)c1ccccc1)c1ccccc1OC	u	x	x	x	x	2µM*
CN[C@H]1[C@H](C)O[C@@H](O[C@@H]2C/C=C(/C)C/C(C)=C\C=C/CC[C@@H](C)CNC(=O)/C=C\C=C/[C@H]2C)C[C@@H]1O	-1%[11.4 µM]	-5%[9.17 µM]	x	x	x	4%[11.4 µM]
CCOC(=O)c1c(C)n(CCN2CCN(C)CC2)c2ccc(OC)cc12	8%	-1%	u	>57	2%	7%
C=C(C)[C@H]1[C@H]2OC(=O)[C@@H]1[C@]1(O)C[C@H]3O[C@]34C(=O)O[C@H]2[C@]14C	-2%	5%	x	x	x	6%
CCNC(=O)[C@@H]1O[C@@H](n2cnc3c(N)ncnc32)[C@H](O)[C@H]1O	u	-1%	x	x	x	0.16µM*
CC(NS(=O)(=O)c1ccc(CCC(=O)N2CCN(C)CC2)cc1)c1ccccc1 (stereo unspecified)	u	6%	>77	>57	12%	4µM*
CN1C(=O)C(C2c3ccccc3C(=O)N2Cc2ccccc2)C(=O)N(C)C1=O (stereo unspecified)	x	-3%	12*	>57	23%	3%
CCCCn1c(C)c(C(=O)O)c2cc(OC)ccc21	8%	4%	>77	>57	-4%	18%
CC(C)[C@@]1(NC(=O)[C@@H]2C=C3c4cccc5[nH]cc(c45)C[C@@H]3N(C)C2)O[C@]2(O)[C@H]3CCCN3C(=O)[C@H](Cc3ccccc3)N2C1=O	-6%	-5%	x	x	x	-11%
c1ccc(CN2CCC3(CCNCC3)CC2)cc1	u	-2%	x	x	17%	u
CN1CCCC2(CCN(C(=O)c3ccncc3)CC2)C1	u	-8%	x	x	u	10µM*
CCN1C[C@@]2(C)CC[C@H](O)[C@@]34[C@@H]5C[C@H]6[C@H](O)[C@@H]5[C@](O)(C[C@@H]6OC)[C@H](C[C@@H]23)[C@H]14	1%	1%	x	x	x	1%
CCCC(=O)Nc1ccc(N2CCN(CC)CC2)c(Cl)c1	2%	-2%	1.7*	>57	3%	6%
CC(=Nc1ccc2c(c1)CCC2)c1c(O)n(C)c(=O)n(C)c1=O	21%	-6%	>77	>57	3%	24%
COc1cc2cc(c1Cl)N(C)C(=O)C[C@H](OC(=O)C(C)C)[C@]1(C)O[C@@H]1[C@@H](C)[C@H]1C[C@](O)(NC(=O)O1)[C@@H](OC)/C=C\C=C(\C)C2	u	-2%[9.17 µM]	x	x	x	1µM*
Cc1cc(S(=O)(=O)NCC(C)C)ccc1OCC(=O)N1CCN(Cc2ccccc2)CC1	19%	0%	x	>57	20%	5%
CCCCCP(=O)(O)c1ccccc1	0%	17%	x	x	3%	6%
SMILES	TSHR ag	Ub-GFP proteasome	GBA activity	PK Bst	USP2a inhib	HEK293 cAMP cs
CC(=O)N1C[C@@H]2C[C@H](C1)c1cccc(=O)n1C2	3%	2%	x	x	x	1%
CCC(=O)Nc1c(C)nn(C(=O)CC)c1C	u	-3%	>77	>57	x	32µM*
COc1ccc2c(c1)c(CCN1CCOCC1)c(C)n2C(=O)c1cccc(Cl)c1Cl	u	x	x	x	x	10µM*
Cc1cc(NC(=O)CSc2nc3c(c(=O)n2-c2ccc(Cl)cc2)SCC3)no1	u	15%	14*	>57	23%	u
C[C@@H]1O[C@@H](O[C@H]2C[C@@H](O)[C@]3(CO)[C@@H]4[C@@H](O)C[C@]5(C)[C@H]([C@@H]6COC(=O)C6)CC[C@@]5(O)[C@H]4CC[C@@]3(O)C2)[C@H](O)[C@H](O)[C@@H]1O	u	-4%	x	x	2%	25µM*
CC(C)CN1CCCC2(CCN(C(=O)c3ccncc3)CC2)C1	-5%	-5%	x	x	10%	6%
CC1O[C@@H](OC2CC[C@@]3(C=O)C4CC[C@]5(C)C(C6=CC(=O)OC6)CC[C@@]5(O)C4CC[C@]3(O)C2)C(O)C(O)C1O (stereo partly specified)	x	x	x	x	-5%	x
c1ccc(CN2CCC3(CCc4ccccc43)CC2)cc1	u	9%	x	x	x	32µM*
Nc1ncnc2c1ncn2[C@@H]1O[C@@H](COP(=O)(O)CP(=O)(O)OP(=O)(O)O)[C@H](O)[C@@H]1O	u	6%	x	x	0%	u
CN(C)C1C(=O)C(C(N)=O)=C(O)[C@@]2(O)C(=O)C3=C(O)c4c(O)ccc(Cl)c4[C@](C)(O)C3CC12 (stereo partly specified)	x	x	x	x	10µM*	x
CO[C@@H](C)[C@](O)(C(=O)OC1=CCN2CC[C@H](O)[C@H]12)C(C)C	-2%	0%	x	x	x	9%
C[C@@]12CC[C@H](O)C[C@@H]1CC[C@H]1[C@H]2C[C@@H](O)[C@]2(C)[C@@H](C3=CC(=O)OC3)CC[C@@]12O	12%	1%	x	x	x	20%
Cc1nn(CCC#N)c2c1P(=S)(N1CCCC1)OC(c1ccc(F)cc1)=N2 (stereo unspecified)	16µM*	4%	x	>57	5%	27%
COC(=O)[C@@H]1C[C@@]1(C)[C@@H](NP(=O)(c1ccccc1)c1ccccc1)c1ccccc1	u	x	x	x	x	1.3µM*
COc1ccc2c(c1OC)C(=O)O[C@H]2[C@H]1c2cc3c(cc2CCN1C)OCO3	u	1%	x	x	2%[17.1 µM]	13µM*!
CC(C)(C)n1c(O)c(C=Nc2ccc3c(c2)CCC3)c(=O)[nH]c1=O	u	1%	11*	>57	4%	25µM*
COc1cc2c(cc1O)CCN[C@H]2C	2%	5%	x	x	x	3%
